Holding throughout (assay): NCI-60 one-dose screen, 48 h (100 = growth as untreated, 0 = no growth, -100 = all killed)
Holding throughout (conditions): 10 µM unless noted

Assay [1] relates to SK-MEL-2 melanoma.
For assay [2], the system named is EKVX NSCLC.
Assay [3] concerns SN12C renal.
For assay [4], the system named is UO-31 renal.
The subject of assay [5] is TK-10 renal.
Assay [6] concerns ACHN renal.
The test system of assay [7] is CAKI-1 renal.
In assay [8] the test system is A498 renal.
Assay [9] deals with CCRF-CEM leukemia.
Assay [10] deals with MOLT-4 leukemia.
Assay [11] relates to SR leukemia.
The subject of assay [12] is OVCAR-8 ovarian.
The test system of assay [13] is OVCAR-5 ovarian.
In assay [14] the test system is OVCAR-4 ovarian.
The test system of assay [15] is SK-OV-3 ovarian.
For assay [16], the system named is IGROV1 ovarian.
The test system of assay [17] is OVCAR-3 ovarian.
In assay [18] the test system is HS 578T breast.
In assay [19] the test system is RPMI-8226 leukemia.
Assay [20] deals with NCI/ADR-RES ovarian.

About 83,000 compounds went through this panel and 20% of them were active in at least one assay; those are over-represented in the sample as a whole.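 Results are percent growth after 48 hours of single-concentration exposure. 100 means growth as in untreated cells, lower positive values show inhibition; negative values down to -100 show cell death.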 A number with no mark means an inactive call. Activity calls are given as the source filed them. Rule for the calls: active = growth percent below 10; inactive = the rest.

Consider `CCOC(=O)Nc1ccc(-c2nc(-c3cccc(OCCN4CCOCC4)c3)c(-c3ccnc(Br)c3)[nH]2)cc1`, for which the growth was 40.2% in [1]; 61.1% in assay [2]; 59.9% in assay [3]; 21.5% in assay [4]; 87.4% in [5]; 43.9% in assay [6]. The growth is 51.3% in assay [7]; 49.9% in [8]; 26.4% in assay [9]; 7.57% (active) in assay [10]; -12.9% (active) in assay [11]; 43.8% in [12]. For the same compound, the growth in [13] is 66.9%; in assay [14], 52.7%; in [15], 80.8%; in [16], 63.6%; in assay [17], 48.6%; in assay [18] it was -16.4% (active).

Take `CC1(C)C2CC1C1(/C=N\Nc3ccccc3)C(C2)C(C#N)(C#N)C1(C#N)C#N` (stereo not drawn): the growth in assay [1] is 92.7%; in assay [2], 89%; in assay [3], 90%; in assay [4], 66.6%; in [5], 133%; in assay [6] it was 75.9%. Besides, the growth is 70.1% in assay [7]; 97.1% in [8]; 83.7% in [9]; 95.7% in [10]; 92.4% in assay [11]; 90.1% in assay [19]. Moreover, the growth in assay [13] was 103%; in [14] it was 82.5%; in assay [15], 97.4%; in assay [16], 64.8%; in assay [17], 84.7%; in assay [18] it was 93.9%. Moreover, in assay [20], the growth is 87.8%.

For `CN(C)CCN1CCN(c2ncccc2C2Nc3ccccc3-n3cccc32)CC1` (stereo not drawn), the growth was 124% in assay [1]; 102% in assay [2]; 101% in [3]; 77.8% in [4]; 103% in assay [5]; 105% in [6]. Also, the growth in [7] was 85.4%; in [8] it was 86.7%; in assay [9], 102%; in assay [10], 98.2%; in assay [11], 98.3%; in assay [12], 101%. Also, the growth is 100% in [13]; 113% in assay [14]; 107% in assay [15]; 105% in assay [16]; 115% in [17]; 95.7% in [18].

As for `CCCCCCNC(=O)Oc1ccc(/C(=C(\C)c2ccc(Cl)cc2)c2ccc(OCCCN(C)C)cc2)cc1`, the growth is 92.1% in assay [1]; 83% in [2]; 90% in assay [3]; 55.4% in assay [4]; 75.8% in assay [5]; 94.3% in assay [6]. The growth in [7] was 96.2%; in [8] it was 85.7%; in [9], 70.7%; in assay [10] it was 37.3%; in assay [11] it was -13% (active); in assay [19] it was 79%. The growth is 75.1% in assay [13]; 76% in assay [14]; 94.4% in assay [15]; 67% in assay [16]; 87.8% in assay [17]; 74.5% in [18]. Moreover, the growth in [20] is 83.2%.

With `Cc1ccccc1C(=O)NN`, the growth was 99.9% in assay [1]; 108% in [2]; 108% in [3]; 70.7% in assay [4]; 105% in assay [5]; 106% in [6]. Further, the growth was 98.3% in assay [7]; 117% in assay [8]; 100% in assay [9]; 92.3% in assay [10]; 86.2% in [11]; 109% in [12]. Further, the growth in assay [13] was 121%; in [14], 117%; in [15] it was 98.8%; in assay [16], 85.8%; in [17], 126%; in assay [18], 106%.

`COc1ccc(C2CC(c3ccc(Nc4nc(Nc5ccc(F)cc5)nc(Nc5ccc(Cl)cc5)n4)cc3)=NN2C(C)=O)cc1` (stereo not drawn): the growth in assay [1] is 96.1%; in [2], 109%; in [3], 103%; in assay [4] it was -65.4% (active); in [5], 103%; in assay [6] it was 91.7%. The growth in assay [7] is 108%; in [8], 129%; in [9] it was 124%; in assay [10] it was 93%; in assay [11], 107%; in assay [19], 90.8%. Moreover, the growth in assay [13] is 104%; in [14], 99.3%; in assay [15], 107%; in [16] it was 40.4%; in [17], 128%; in assay [18] it was 108%. The growth in assay [20] was 85%.

For the compound `CCCCCCNC(=O)Oc1ccc(/C(=C(\C)c2ccc(OC)cc2)c2ccc(OCCN3CCCCC3)cc2)cc1`, the growth in assay [1] was 69.2%; in assay [2] it was 74%; in assay [3], 74.3%; in assay [4], 21.6%; in [5], 102%; in assay [6] it was 84.2%. Moreover, the growth was 72.3% in [7]; 88.1% in [8]; 66.5% in [9]; 41.8% in assay [10]; 0.84% (active) in assay [11]; 44.7% in assay [19]. In addition, the growth is 82.6% in assay [13]; 70% in assay [15]; 53.8% in assay [16]; 80.9% in assay [17]; 65.7% in assay [18]; 75.8% in [20].

With `COc1cc(/C=C2\C(=O)Nc3ccc(Br)cc32)cc(OC)c1OC`, the growth in [1] is 84%; in assay [2] it was 72.2%; in [3], 80.9%; in assay [4], 54.7%; in assay [5], 82.5%; in [6] it was 79.1%. For the same compound, the growth in assay [7] was 42.1%; in assay [8], 55.7%; in [9] it was 72.8%; in assay [10], 63.6%; in assay [11], 16.3%; in [19] it was 52.2%. Also, the growth in assay [13] was 96.8%; in assay [14] it was 71.8%; in [15] it was 88.3%; in [16] it was 43%; in assay [17], 60.3%; in assay [18], 63%. The growth in assay [20] is 42.7%.

The values above are taken from PubChem BioAssay (NCI).
